# Experimental data as given in ChEMBL document CHEMBL3433997, “St. Jude Leishmania screening dataset” (2016).
# What was measured:
# Type in all cases: functional
# [1] = molecular target: Solute carrier family 2, facilitated glucose transporter member 1 (Homo sapiens) (UniProt P11166); assay: ST_JUDE_LEISH: Cytotoxicity at 2uM final concentration against transgenic Leishmania Mexicana promastigotes LmGLUT1 that are glucose transport deficient and complemented with the human glucose transporter GLUT1. Activity is measured by DNA content using SYBR green in vitro
# [2] = molecular target: Hexose transporter 1 (Plasmodium falciparum) (UniProt O97467); assay: ST_JUDE_LEISH: Cytotoxicity at 2uM final concentration against transgenic Leishmania Mexicana promastigotes LmPfHT that are glucose transport deficient and complemented with the Plasmodium falciparum hexose transporter. Activity is measured by DNA content using SYBR green in vitro
# [3] = molecular target: Glucose transporter (Leishmania mexicana) (UniProt O61059); assay: ST_JUDE_LEISH: Cytotoxicity at 2uM final concentration against transgenic Leishmania Mexicana promastigotes LmGT2 that are glucose transport deficient and complemented with the L. Mexicana glucose transporter 2. Activity is measured by DNA content using SYBR green in vitro
# Solute carrier family 2, facilitated glucose transporter member 1 (Homo sapiens), sequence (P11166 whole entry): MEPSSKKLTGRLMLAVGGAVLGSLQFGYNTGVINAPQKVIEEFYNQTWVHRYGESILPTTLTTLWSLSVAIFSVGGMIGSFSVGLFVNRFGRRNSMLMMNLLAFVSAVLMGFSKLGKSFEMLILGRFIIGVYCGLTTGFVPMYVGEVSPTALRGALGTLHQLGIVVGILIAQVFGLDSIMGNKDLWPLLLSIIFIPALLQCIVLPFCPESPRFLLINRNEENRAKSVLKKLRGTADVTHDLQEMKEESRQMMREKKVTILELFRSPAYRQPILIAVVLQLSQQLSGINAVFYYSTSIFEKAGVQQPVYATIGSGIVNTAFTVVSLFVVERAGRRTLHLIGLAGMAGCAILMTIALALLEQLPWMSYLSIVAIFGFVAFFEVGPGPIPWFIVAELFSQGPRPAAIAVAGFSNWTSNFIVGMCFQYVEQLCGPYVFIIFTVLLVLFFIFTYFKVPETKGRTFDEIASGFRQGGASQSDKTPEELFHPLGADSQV
Compound,inhibition [1],inhibition [2],inhibition [3]
OCCN1CCN(Cc2ccc(-c3cccc(-c4nc5ccccc5[nH]4)c3)cc2)CC1,-1.4%,-2.88%,-1.5%
O=C(NCc1cccc(CN2CCOCC2)c1)c1cc(Br)cc(N2CCN(c3ccncc3)CC2)c1,0.32%,0.81%,0.57%
CN(C)CCCN(C)C(=O)c1cc2cc(-c3ccccc3)ccc2n1S(=O)(=O)c1ccccc1,5.31%,-2.36%,-0.41%
CC(=O)N[C@@H]1c2cc(C(C)=O)ccc2OC(C)(C)[C@@H]1O,-0.93%,-0.7%,-0.73%
Cc1ccc(CCC(C)NCC(O)c2cccc(C(F)(F)F)c2)cc1 (centres undefined),-0.37%,0.53%,0.17%
Cn1nc(-c2ccc(CN[C@@H]3CCc4ccc(O)cc43)cc2)c2cnc(NC3CCCC3)nc21,0.66%,-1.03%,-0.55%
CN1CCN(CC(=O)Nc2cccc(-c3ccc(-c4nc5cc(F)ccc5[nH]4)cc3)c2)CC1,-1.54%,0.97%,3%
COc1ccc(OCC(=O)Nc2cc(-c3nc4ccccc4[nH]3)ccc2Cl)cc1,6.17%,6.14%,3.14%
COc1cc2nc(NCCN3CCOCC3)n3nc(-c4ccccc4)nc3c2cc1OC,8.12%,6.56%,5.62%
Cc1nc(C)c(-c2ccc(Br)cc2)c(O)c1Br,-0.12%,-1.35%,-2.85%
CCC(=O)N(c1ccccc1)C1CCN(CCCC(NC(=O)Nc2cc(C(F)(F)F)cc(C(F)(F)F)c2)c2ccc(Cl)c(Cl)c2)CC1 (centres undefined),-1.01%,0.47%,0.22%
CCCCCCN1CCC(NCc2ccc(C)cc2)CC1,12.6%,16%,17.6%
N=C1NC(c2ccccc2)(c2ccccc2)C(=O)N1C1CCCCC1,3.46%,3.28%,1.18%
